Laboratory results from PubChem BioAssay AID1159580 (chemical genetic matrix, 2015).
About 2,000 (36%) of roughly 5,500 compounds were called active. Inconclusive results (about 18%) are left out. Cut-off read from the data, not from the text of the source: active = normalized growth mostly below about 0.91 (no sharp cut-off); inconclusive = no clear call, values can overlap the other calls; inactive = mostly above about 0.92. The list shows a part of the results.

Test: chemical genetic growth profiling, strain panel (AID 1159580);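 note: tested at 20 µM; growth read once vehicle control cultures reached saturation at 30 °C; 1 = growth at the plate median or of vehicle wells; lower values mean less growth of the strain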
Details: S. cerevisiae deletion strains, growth OD
[1] = locus YAL040C, strain CLN3, hits give low values
[2] = locus YCL061C, strain MRC1 (second series), hits give low values
[3] = locus YDR363W, strain ESC2, hits give low values
[4] = locus YER002W, strain NOP16, hits give low values
[5] = locus YGR078C, strain PAC10, hits give low values
[6] = locus YNL175C, strain NOP13, hits give low values
[7] = locus YNL197C, strain WHI3, hits give low values
[8] = locus YNL224C, strain SQS1, hits give low values
[9] = locus YNL322C, strain KRE1, hits give low values
[10] = locus YOR083W, strain WHI5 (second series), hits give low values

Measured: normalized growth

NC(N)=Nc1ccc2[nH]c3c(c2c1)C[C@@]1(O)[C@H]2Cc4ccc(O)c5c4[C@@]1(CCN2CC1CC1)[C@H]3O5
inactive: locus YAL013W, strain DEP1, hits give low values 1.02 | [1] 1.07 | [2] 0.991 | locus YDR150W, strain NUM1, hits give low values 0.986 | [3] 1.04 | [4] 1.01 | [5] 0.991 | locus YJR075W, strain HOC1, hits give low values 1.01 | [6] 0.998 | [7] 0.985 | [8] 1 | [9] 1.03 | [10] 0.97

Oc1ccc(C2CNCc3sccc32)cc1O (centres undefined)
active: [9] 0.892
inactive: [1] 1.01 | [2] 0.962 | [3] 0.999 | [4] 1 | [5] 0.998 | locus YMR263W, strain SAP30, hits give low values 1 | locus YNL128W, strain TEP1, hits give low values 1.01 | locus YNL153C, strain GIM3, hits give low values 0.963 | [6] 0.995 | [7] 0.995 | [8] 1 | [10] 1

NNC(=O)COc1ccc(C2SCCS2)cc1
active: locus YDL101C, strain DUN1, hits give low values 0.337 | locus YDL214C, strain PRR2, hits give low values 0.16 | locus YDR477W, strain SNF1, hits give low values 0.197 | locus YER123W, strain YCK3, hits give low values 0.148 | locus YER133W, strain GLC7, hits give low values 0.4 | locus YFR019W, strain FAB1, hits give low values 0.144 | locus YGR040W, strain KSS1, hits give low values 0.233 | locus YGR052W, strain FMP48, hits give low values 0.152 | locus YGR092W, strain DBF2, hits give low values 0.13 | locus YHR030C, strain SLT2, hits give low values 0.104 | locus YHR079C, strain IRE1, hits give low values 0.127 | locus YHR082C, strain KSP1, hits give low values 0.188 | locus YHR205W, strain SCH9, hits give low values 0.162 | locus YJL095W, strain BCK1, hits give low values 0.128 | locus YJL157C, strain FAR1, hits give low values 0.163 | locus YJR066W, strain TOR1 (second series), hits give low values 0.156 | locus YJR066W, strain TOR1, hits give low values 0.159 | locus YKL048C, strain ELM1, hits give low values 0.215 | locus YKL067W, strain YNK1, hits give low values 0.141 | locus YKL101W, strain HSL1, hits give low values 0.153 | locus YKL203C, strain TOR2, hits give low values 0.209 | locus YLR113W, strain HOG1, hits give low values 0.171 | locus YLR133W, strain CKI1, hits give low values 0.194 | locus YLR403W, strain SFP1, hits give low values 0.152 | locus YML070W, strain DAK1, hits give low values 0.145 | locus YMR205C, strain PFK2 (second series), hits give low values 0.151 | locus YMR277W, strain FCP1, hits give low values 0.85 | locus YNL020C, strain ARK1, hits give low values 0.195 | locus YNL183C, strain NPR1, hits give low values 0.187 | locus YNL207W, strain RIO2, hits give low values 0.829 | locus YNL307C, strain MCK1 (second series), hits give low values 0.157 | locus YOL136C, strain PFK27, hits give low values 0.159 | locus YOR061W, strain CKA2, hits give low values 0.115 | locus YOR119C, strain RIO1, hits give low values 0.183 | locus YOR231W, strain MKK1, hits give low values 0.159 | locus YPL031C, strain PHO85, hits give low values 0.201 | locus YPL153C, strain RAD53, hits give low values 0.181 | locus YPL204W, strain HRR25, hits give low values 0.234 | locus YPL256C, strain CLN2, hits give low values 0.173 | locus YPR106W, strain ISR1, hits give low values 0.575 | locus YPR111W, strain DBF20, hits give low values 0.608 | strain NNK1, hits give low values 0.24
inactive: locus YBL105C, strain PKC1, hits give low values 0.962 | locus YBR135W, strain CKS1, hits give low values 0.954 | locus YBR136W, strain MEC1, hits give low values 0.986 | locus YBR160W, strain CDC28, hits give low values 0.96 | locus YDL017W, strain CDC7, hits give low values 0.971 | locus YDL028C, strain MPS1, hits give low values 0.964 | locus YDL108W, strain KIN28, hits give low values 0.97 | locus YDR052C, strain DBF4, hits give low values 0.969 | locus YDR226W, strain ADK1, hits give low values 0.962 | locus YFR003C, strain YPI1, hits give low values 0.974 | locus YFR028C, strain CDC14, hits give low values 0.973 | locus YIL147C, strain SLN1, hits give low values 0.969 | locus YJR016C, strain ILV3, hits give low values 0.939 | locus YKL193C, strain SDS22, hits give low values 0.927 | locus YMR001C, strain CDC5, hits give low values 0.95 | locus YNL006W, strain LST8, hits give low values 0.945 | locus YNL161W, strain CBK1, hits give low values 0.941 | locus YNL222W, strain SSU72, hits give low values 0.934 | locus YOR329C, strain SCD5, hits give low values 0.972 | locus YPL209C, strain IPL1, hits give low values 0.965 | locus YPR025C, strain CCL1, hits give low values 0.954
